Data on one sequence can be found in article PMC7862700, “An all-to-all approach to the identification of sequence-specific readers for epigenetic DNA modifications on cytosine”.

Holding throughout (test): DAPPL (digital affinity profiling via proximity ligation, sequencing); 10 mM Tris-HCl pH 7.5, 50 mM NaCl, 1 mM DTT, 4% glycerol, room temperature, 30 min; GST-TFs on glutathione beads, 16-mer random dsDNA library, 0.1% formaldehyde crosslink after washing; high values mean tight binding
One assay addresses T1, FEV (Homo sapiens, UniProt Q99581 1-238).
T1 sequence: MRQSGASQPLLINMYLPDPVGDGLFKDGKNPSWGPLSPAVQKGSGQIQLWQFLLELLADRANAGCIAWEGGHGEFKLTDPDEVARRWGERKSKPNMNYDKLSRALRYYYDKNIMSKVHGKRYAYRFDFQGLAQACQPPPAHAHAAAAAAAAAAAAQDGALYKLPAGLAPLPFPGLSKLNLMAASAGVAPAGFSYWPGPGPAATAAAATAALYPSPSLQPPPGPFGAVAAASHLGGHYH
The following applies: protein: recombinant; tags: N-terminal GST; dsDNA, one strand shown. Summed up: (§1)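 Yeast served to express human transcription factors as GST fusions, which were then captured on glutathione beads and labelled with DNA barcodes. Pooled with a tag-only sample, they were incubated with 200 nmole of a 16-mer random double-stranded DNA library for 30 min at room temperature in Tris/NaCl/DTT/glycerol buffer, washed, crosslinked with 0.1% formaldehyde, ligated by proximity, amplified by PCR and sequenced. Dividing each hexamer's read frequency for a factor by its frequency for the tag-only sample gives the binding signal.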

The next assay addresses ETV5 (Homo sapiens, UniProt P41161 1-510). The following applies: protein: recombinant; tags: N-terminal GST; dsDNA, one strand shown. In a few lines: as §1
For the next assay, the target named is HSF1 (Homo sapiens, UniProt Q00613 1-529). The following applies: protein: recombinant; tags: N-terminal GST; chain copies: 3; dsDNA, one strand shown. In a few lines:
as §1

For the next assay, the target named is T2, SPIC (Homo sapiens, UniProt Q8N5J4 1-248).
T2 sequence: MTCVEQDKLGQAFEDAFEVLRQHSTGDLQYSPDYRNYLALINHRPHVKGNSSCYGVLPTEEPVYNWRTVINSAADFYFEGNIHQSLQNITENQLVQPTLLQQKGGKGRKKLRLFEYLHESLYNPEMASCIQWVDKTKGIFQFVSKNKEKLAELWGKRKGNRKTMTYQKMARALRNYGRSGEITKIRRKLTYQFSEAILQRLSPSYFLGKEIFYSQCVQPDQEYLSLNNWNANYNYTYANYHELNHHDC
The following applies: protein: recombinant; tags: N-terminal GST; dsDNA, one strand shown. In a few lines:
as §1

For a further assay, the target named is ELF4 (Homo sapiens, UniProt Q99607 1-663). The following applies: protein: recombinant; tags: N-terminal GST; dsDNA, one strand shown. Summed up:
as §1

The next assay has as its target T3, ELK4 (Homo sapiens, UniProt P28324-2 1-405).
T3 sequence: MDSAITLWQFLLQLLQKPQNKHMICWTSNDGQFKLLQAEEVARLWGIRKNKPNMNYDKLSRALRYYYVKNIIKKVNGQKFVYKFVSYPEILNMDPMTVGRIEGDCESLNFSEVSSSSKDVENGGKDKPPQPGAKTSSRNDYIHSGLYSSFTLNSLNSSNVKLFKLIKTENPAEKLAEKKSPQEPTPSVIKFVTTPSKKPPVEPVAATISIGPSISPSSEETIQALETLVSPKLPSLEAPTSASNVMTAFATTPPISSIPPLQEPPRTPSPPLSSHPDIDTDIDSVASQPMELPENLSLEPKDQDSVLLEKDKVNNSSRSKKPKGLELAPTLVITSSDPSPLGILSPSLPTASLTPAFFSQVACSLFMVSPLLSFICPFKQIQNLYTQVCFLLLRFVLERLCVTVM
The following applies: protein: recombinant; tags: N-terminal GST; dsDNA, one strand shown. In a few lines:
as §1

A further assay has as its target T4, ETV2 (Homo sapiens, UniProt O00321 1-342).
T4 sequence: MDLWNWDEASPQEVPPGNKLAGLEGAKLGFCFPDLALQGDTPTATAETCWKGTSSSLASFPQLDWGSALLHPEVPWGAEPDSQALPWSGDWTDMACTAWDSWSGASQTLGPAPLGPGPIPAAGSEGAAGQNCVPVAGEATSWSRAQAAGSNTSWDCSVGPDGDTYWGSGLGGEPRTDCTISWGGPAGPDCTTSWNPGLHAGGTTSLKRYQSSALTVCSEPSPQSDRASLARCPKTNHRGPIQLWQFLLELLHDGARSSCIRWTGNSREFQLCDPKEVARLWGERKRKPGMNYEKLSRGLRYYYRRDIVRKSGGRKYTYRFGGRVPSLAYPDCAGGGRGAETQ
Particulars: protein: recombinant; tags: N-terminal GST; dsDNA, one strand shown. In a few lines: as §1

The next assay has as its target T5, ELF3 (Homo sapiens, UniProt P78545 1-371).
T5 sequence: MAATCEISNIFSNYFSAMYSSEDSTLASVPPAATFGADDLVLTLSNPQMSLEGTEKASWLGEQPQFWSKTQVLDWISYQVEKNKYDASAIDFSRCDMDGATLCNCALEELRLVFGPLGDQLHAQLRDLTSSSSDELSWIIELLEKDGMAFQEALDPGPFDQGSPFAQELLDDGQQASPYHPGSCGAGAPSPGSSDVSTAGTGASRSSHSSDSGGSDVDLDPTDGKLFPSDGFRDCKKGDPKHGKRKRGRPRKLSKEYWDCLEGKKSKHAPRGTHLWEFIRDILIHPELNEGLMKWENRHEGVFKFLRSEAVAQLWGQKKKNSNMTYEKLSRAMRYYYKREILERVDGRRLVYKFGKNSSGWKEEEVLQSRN
Particulars: protein: recombinant; tags: N-terminal GST; dsDNA, one strand shown. Summed up:
as §1

The target of a further assay is CRX (Homo sapiens, UniProt O43186 1-299). The following applies: protein: recombinant; tags: N-terminal GST; dsDNA, one strand shown. In a few lines:
as §1

The target in another assay is ETV1 (Homo sapiens, UniProt P50549 1-477). Particulars: protein: recombinant; tags: N-terminal GST; dsDNA, one strand shown. In a few lines: as §1
Chain of ETV1 (P50549 whole entry): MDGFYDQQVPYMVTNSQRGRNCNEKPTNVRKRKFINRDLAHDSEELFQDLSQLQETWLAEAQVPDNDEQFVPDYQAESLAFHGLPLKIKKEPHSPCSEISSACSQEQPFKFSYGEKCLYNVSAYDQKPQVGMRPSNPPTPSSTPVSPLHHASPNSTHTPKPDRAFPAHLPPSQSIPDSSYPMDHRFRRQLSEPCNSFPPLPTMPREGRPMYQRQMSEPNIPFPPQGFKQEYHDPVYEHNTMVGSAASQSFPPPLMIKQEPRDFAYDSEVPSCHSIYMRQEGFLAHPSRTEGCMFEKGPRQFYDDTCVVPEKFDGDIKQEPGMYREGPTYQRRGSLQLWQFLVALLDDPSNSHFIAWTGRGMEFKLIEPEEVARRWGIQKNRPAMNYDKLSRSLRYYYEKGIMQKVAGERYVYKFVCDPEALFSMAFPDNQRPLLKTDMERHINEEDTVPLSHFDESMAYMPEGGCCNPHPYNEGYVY
Another assay deals with T6, ERF (Homo sapiens, UniProt P50548 1-548).
T6 sequence: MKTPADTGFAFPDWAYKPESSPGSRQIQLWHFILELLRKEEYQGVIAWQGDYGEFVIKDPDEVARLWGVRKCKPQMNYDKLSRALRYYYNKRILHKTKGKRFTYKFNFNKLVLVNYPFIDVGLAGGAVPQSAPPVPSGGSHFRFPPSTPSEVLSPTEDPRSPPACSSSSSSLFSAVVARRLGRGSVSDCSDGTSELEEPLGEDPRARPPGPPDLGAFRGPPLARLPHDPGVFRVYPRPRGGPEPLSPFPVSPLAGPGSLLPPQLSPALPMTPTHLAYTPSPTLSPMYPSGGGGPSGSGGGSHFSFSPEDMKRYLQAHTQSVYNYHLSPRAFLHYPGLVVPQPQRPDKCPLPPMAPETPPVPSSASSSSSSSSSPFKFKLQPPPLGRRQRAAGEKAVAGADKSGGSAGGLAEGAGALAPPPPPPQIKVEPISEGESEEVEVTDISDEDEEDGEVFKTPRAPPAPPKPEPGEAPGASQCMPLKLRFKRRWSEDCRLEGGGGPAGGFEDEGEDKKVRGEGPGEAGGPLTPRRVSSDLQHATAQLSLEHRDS
The following applies: protein: recombinant; tags: N-terminal GST; dsDNA, one strand shown. Summed up:
as §1

Another assay addresses T7, ETV3L (Homo sapiens, UniProt Q6ZN32 1-361).
T7 sequence: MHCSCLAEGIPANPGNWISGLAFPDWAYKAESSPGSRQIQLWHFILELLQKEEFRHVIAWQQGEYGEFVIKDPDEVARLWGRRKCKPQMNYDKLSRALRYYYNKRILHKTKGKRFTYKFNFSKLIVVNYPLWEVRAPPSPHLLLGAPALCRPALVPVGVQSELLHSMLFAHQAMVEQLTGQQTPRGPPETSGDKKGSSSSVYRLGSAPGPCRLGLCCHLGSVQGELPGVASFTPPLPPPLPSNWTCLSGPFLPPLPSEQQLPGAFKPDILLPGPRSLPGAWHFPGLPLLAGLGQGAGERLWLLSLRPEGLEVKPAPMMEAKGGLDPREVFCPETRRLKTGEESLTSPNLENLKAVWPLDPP
The following applies: protein: recombinant; tags: N-terminal GST; dsDNA, one strand shown. Summed up:
as §1

The next assay concerns the target T8, ETS2 (Homo sapiens, UniProt P15036 1-469).
T8 sequence: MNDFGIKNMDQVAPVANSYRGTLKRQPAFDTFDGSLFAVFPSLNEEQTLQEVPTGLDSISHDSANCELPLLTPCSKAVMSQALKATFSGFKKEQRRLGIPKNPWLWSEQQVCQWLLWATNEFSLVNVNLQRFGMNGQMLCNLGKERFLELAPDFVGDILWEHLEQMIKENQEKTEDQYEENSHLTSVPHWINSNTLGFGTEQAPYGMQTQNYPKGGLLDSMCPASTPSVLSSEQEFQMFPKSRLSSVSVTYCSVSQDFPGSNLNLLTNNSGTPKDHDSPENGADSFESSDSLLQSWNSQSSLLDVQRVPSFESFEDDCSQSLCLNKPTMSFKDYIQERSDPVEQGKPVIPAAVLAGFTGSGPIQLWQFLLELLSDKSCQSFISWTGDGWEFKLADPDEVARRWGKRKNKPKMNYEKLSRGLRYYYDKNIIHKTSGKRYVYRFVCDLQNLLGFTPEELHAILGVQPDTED
Particulars: protein: recombinant; tags: N-terminal GST; dsDNA, one strand shown. Summed up:
as §1

In the next assay the target is T9, SPDEF (Homo sapiens, UniProt O95238 1-335).
T9 sequence: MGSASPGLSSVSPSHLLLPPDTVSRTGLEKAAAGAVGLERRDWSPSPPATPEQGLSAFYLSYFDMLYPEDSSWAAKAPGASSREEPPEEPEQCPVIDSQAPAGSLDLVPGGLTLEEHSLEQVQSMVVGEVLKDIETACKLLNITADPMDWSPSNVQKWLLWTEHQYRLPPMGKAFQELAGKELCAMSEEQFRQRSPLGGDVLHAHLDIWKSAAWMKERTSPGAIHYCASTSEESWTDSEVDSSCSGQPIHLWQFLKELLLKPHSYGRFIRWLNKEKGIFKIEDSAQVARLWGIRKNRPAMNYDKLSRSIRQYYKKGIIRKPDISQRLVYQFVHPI
Particulars: protein: recombinant; tags: N-terminal GST; dsDNA, one strand shown. In a few lines: as §1

The target in another assay is T10, ETV7 (Homo sapiens, UniProt Q9Y603 1-341).
T10 sequence: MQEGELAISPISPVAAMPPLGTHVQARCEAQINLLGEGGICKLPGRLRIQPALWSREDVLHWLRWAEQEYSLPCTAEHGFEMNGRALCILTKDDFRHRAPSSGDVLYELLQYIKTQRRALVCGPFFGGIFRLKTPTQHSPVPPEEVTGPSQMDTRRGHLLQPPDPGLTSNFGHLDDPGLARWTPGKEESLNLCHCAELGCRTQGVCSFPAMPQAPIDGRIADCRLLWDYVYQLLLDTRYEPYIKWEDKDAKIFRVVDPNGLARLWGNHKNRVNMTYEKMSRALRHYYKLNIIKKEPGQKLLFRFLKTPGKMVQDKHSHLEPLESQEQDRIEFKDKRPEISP
The following applies: protein: recombinant; tags: N-terminal GST; dsDNA, one strand shown. Summed up: as §1

For the next assay, the target named is T11, ELF5 (Homo sapiens, UniProt Q9UKW6-2 1-255).
T11 sequence: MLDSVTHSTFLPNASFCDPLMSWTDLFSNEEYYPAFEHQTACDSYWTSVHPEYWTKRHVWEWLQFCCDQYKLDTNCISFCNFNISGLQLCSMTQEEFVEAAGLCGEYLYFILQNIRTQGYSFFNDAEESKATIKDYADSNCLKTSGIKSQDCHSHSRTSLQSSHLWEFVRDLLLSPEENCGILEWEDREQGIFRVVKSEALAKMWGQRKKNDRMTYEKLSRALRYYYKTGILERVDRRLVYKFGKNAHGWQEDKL
The following applies: protein: recombinant; tags: N-terminal GST; dsDNA, one strand shown. Summed up: as §1

In a further assay the target is T12, ETV3 (Homo sapiens, UniProt P41162-2 1-143).
T12 sequence: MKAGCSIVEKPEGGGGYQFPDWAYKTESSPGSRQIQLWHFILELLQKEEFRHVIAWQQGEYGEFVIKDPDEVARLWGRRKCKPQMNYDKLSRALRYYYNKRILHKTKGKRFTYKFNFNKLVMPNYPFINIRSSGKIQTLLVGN
Particulars: protein: recombinant; tags: N-terminal GST; dsDNA, one strand shown. Summed up: as §1

Another assay concerns the target ETV6 (Homo sapiens, UniProt P41212 1-452). The following applies: protein: recombinant; tags: N-terminal GST; dsDNA, one strand shown. Summed up:
as §1

Chain of ETV5 (P41161 whole entry): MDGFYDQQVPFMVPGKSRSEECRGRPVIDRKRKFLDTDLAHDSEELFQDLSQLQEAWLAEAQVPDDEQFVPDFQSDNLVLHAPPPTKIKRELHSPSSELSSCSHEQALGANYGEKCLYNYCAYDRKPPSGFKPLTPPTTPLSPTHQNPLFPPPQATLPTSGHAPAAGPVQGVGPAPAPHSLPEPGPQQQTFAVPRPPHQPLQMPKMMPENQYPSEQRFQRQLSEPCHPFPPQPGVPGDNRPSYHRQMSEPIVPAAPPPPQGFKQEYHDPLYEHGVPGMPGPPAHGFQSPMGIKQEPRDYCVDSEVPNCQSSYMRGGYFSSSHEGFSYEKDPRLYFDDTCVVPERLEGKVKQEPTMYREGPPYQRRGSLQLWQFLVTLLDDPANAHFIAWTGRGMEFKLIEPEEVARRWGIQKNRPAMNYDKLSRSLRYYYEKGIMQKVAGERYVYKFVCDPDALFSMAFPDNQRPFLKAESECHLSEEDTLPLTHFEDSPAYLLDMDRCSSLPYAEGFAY
Chain of ETV6 (P41212 whole entry): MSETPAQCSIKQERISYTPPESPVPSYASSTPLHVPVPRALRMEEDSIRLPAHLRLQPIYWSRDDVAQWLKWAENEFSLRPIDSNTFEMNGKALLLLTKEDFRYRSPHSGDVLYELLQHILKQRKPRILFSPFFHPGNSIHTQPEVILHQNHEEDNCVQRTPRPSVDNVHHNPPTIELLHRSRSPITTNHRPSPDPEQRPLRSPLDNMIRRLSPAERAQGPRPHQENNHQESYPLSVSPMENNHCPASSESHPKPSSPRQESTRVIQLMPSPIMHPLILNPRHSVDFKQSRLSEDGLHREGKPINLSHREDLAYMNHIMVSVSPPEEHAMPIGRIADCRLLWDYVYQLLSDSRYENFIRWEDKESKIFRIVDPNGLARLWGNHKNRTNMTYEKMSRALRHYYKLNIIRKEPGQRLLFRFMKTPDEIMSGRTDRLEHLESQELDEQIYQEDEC
Chain of CRX (O43186 whole entry): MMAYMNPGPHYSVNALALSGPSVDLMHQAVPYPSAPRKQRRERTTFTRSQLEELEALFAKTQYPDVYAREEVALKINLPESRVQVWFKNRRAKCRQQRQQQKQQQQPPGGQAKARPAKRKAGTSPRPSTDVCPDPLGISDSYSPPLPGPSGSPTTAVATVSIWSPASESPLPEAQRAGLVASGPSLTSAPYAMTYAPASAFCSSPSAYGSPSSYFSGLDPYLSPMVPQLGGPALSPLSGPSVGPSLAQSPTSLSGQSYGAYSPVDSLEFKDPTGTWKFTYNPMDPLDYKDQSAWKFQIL
Chain of HSF1 (Q00613 whole entry): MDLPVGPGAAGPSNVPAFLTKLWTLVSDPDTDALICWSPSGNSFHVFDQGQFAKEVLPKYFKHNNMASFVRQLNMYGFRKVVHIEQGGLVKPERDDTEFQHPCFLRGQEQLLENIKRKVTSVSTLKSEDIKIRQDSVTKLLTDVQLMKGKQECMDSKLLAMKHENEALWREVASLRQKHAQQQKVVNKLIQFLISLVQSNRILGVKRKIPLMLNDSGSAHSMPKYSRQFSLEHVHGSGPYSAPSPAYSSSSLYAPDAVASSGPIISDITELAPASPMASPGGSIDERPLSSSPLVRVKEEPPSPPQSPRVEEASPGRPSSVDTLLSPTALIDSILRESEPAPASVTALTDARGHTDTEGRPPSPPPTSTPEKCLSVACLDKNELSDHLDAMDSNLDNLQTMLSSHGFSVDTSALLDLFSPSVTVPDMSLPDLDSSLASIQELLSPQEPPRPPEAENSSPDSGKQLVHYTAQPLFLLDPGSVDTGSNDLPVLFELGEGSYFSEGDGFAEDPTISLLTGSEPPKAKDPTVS
Chain of ELF4 (Q99607 whole entry): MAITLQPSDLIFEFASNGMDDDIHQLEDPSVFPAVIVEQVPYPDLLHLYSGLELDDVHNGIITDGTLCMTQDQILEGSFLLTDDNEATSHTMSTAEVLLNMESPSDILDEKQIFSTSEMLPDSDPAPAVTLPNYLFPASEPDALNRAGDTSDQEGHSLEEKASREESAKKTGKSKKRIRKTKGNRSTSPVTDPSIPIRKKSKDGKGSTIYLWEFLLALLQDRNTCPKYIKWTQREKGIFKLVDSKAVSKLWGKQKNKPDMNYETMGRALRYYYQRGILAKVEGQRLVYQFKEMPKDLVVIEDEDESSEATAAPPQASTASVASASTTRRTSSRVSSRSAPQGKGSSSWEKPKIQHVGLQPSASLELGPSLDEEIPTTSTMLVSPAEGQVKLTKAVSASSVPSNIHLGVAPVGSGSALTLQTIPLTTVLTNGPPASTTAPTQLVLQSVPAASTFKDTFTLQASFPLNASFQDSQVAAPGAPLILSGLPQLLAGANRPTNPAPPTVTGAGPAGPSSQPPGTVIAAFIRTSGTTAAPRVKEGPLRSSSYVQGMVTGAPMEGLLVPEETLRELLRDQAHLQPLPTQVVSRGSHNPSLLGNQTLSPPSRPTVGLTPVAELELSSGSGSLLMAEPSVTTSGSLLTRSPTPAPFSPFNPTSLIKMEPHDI

In the case of AACACT, the binding signal was 1.26 fold enrichment (6-mer frequency, TF over GST control) with FEV; 1.28 fold enrichment (6-mer frequency, TF over GST control) with ETV5; 1.18 fold enrichment (6-mer frequency, TF over GST control) with HSF1; 1.52 fold enrichment (6-mer frequency, TF over GST control) in the assay with SPIC; 1.3 fold enrichment (6-mer frequency, TF over GST control) with ELF4; 1.29 fold enrichment (6-mer frequency, TF over GST control) in the assay with ELK4. Besides, the binding signal in the assay with ETV2 is 1.26 fold enrichment (6-mer frequency, TF over GST control); with ELF3 it was 1.23 fold enrichment (6-mer frequency, TF over GST control); with CRX, 1.14 fold enrichment (6-mer frequency, TF over GST control); with ETV1, 1.25 fold enrichment (6-mer frequency, TF over GST control); with ERF it was 1.21 fold enrichment (6-mer frequency, TF over GST control); in the assay with ETV3L it was 1.3 fold enrichment (6-mer frequency, TF over GST control). Further, the binding signal was 1.37 fold enrichment (6-mer frequency, TF over GST control) with ETS2; 1.22 fold enrichment (6-mer frequency, TF over GST control) with SPDEF; 1.32 fold enrichment (6-mer frequency, TF over GST control) with ETV7; 1.34 fold enrichment (6-mer frequency, TF over GST control) with ELF5; 1.29 fold enrichment (6-mer frequency, TF over GST control) with ETV3; 1.4 fold enrichment (6-mer frequency, TF over GST control) with ETV6.
